{"source": "PubChem BioAssay (EPA / NIEHS)", "key": {"[1]": {"assay": "ACEA_AR_agonist_AUC_viability: ACEA Biosciences xCELLigence Real-Time Cell Analysis on Androgen Receptor Agonism for Viability (AID 2283775)", "summary_of_the_method": "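Read-out is area under the impedance curve at 80 h post-dose in 22Rv1 cells, with DMSO as baseline and signal loss taken as reduced viability. Compounds ran in duplicate from 100 uM final.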"}, "[2]": {"assay": "ACEA_ER_AUC_viability: ACEA Biosciences xCELLigence Real-Time Cell Analysis on Estrogen Receptor Agonism for Viability (AID 2283782);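 note: continuous compound exposure with impedance area under curve over 80 h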", "summary_of_the_method": "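T-47D human breast cells in phenol red-free RPMI1640 with 10% charcoal-stripped FBS were dosed with an 8-point 1:4 dilution series from 100 uM top final concentration, in duplicate. Impedance-based growth was followed for 80 h; AUC analysed versus DMSO.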"}, "[3]": {"assay": "ACEA_AR_antagonist_AUC_viability: ACEA Biosciences xCELLigence Real-Time Cell Analysis on Androgen Receptor Antagonism for Viability (AID 2283776);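 note: hits lower the growth signal relative to DMSO meaning cytotoxicity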", "summary_of_the_method": "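Impedance read-out (RT-CES): area under growth curve at 80 h post-dose, loss of signal scored vs DMSO baseline. 22Rv1 cells; 8-pt 1:4 series, top 100 uM final, ≤0.5% DMSO; biological duplicate.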"}, "[4]": {"biological_target": "AR (gene 367) (UniProt P10275)", "sequence (P10275 whole entry, looked up)": "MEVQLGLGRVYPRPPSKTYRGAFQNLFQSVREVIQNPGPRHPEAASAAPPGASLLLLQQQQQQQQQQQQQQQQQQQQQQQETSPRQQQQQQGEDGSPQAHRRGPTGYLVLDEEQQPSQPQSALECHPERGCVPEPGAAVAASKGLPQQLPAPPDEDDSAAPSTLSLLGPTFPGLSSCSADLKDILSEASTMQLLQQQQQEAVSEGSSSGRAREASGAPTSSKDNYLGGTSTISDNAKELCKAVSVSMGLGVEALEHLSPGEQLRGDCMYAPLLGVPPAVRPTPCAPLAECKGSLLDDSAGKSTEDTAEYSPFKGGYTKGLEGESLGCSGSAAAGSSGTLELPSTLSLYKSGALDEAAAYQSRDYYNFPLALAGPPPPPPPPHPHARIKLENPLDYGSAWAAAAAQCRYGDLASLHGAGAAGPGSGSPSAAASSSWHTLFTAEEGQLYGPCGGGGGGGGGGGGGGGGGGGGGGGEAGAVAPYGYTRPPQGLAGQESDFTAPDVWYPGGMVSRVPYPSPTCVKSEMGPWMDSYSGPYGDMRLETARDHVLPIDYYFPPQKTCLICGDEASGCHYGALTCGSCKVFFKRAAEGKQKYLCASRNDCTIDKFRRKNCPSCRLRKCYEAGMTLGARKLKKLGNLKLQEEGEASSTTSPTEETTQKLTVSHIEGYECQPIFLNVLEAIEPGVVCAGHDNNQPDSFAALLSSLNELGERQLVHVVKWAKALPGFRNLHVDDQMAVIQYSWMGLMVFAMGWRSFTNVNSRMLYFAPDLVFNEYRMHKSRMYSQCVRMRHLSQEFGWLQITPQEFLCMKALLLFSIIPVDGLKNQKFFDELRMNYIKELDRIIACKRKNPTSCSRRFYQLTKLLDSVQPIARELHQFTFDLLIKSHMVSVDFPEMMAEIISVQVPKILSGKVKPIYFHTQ", "assay": "ACEA_AR_antagonist_80hr: ACEA Biosciences xCELLigence Real-Time Cell Analysis on Androgen Receptor Antagonism for Proliferation (AID 2283787);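 note: hits lower the impedance growth signal relative to DMSO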", "summary_of_the_method": "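Impedance readout (RT-CES), 80 h post-dose; loss-of-signal vs DMSO baseline. 22Rv1 cells in assay medium. Compounds: 8-pt 1:4 series, max 100 uM final, up to 0.5% DMSO; n = 2.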"}, "[5]": {"assay": "STM_H9_NormalizedViability: Cytotoxicity Assessment at 120 hours in the Stemina devTOX quickPredict H9 human embryonic stem cell (hESC)-based Assay (AID 2283784)", "summary_of_the_method": "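Undifferentiated H9 hESCs kept pluripotent were exposed to compound, with media and chemical replaced every 24h. CellTiter-Fluor protease-substrate fluorescence was background-corrected and normalized per plate to the 0.1% DMSO vehicle; signal loss indicates reduced viability.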"}, "[6]": {"biological_target": "AR (gene 367) (UniProt P10275)", "assay": "ACEA_AR_agonist_80hr: ACEA Biosciences xCELLigence Real-Time Cell Analysis on Androgen Receptor Agonism for Proliferation (AID 2283783);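 note: hits increase impedance growth signal above DMSO baseline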", "summary_of_the_method": "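22Rv1 human prostate cancer cells were seeded after preconditioning in assay medium and monitored overnight, then dosed in an eight-point 1:4 dilution series from 100 uM (≤0.5% DMSO). Impedance-based growth was read at 80 h, gain-of-signal versus DMSO.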"}}, "note": "Records with an inconclusive call do not appear. Calls of active or inactive are those of the source. Rule for the calls: active = hit-call score of the fitted dose curve at least 0.9, where 1 is the maximum; inconclusive = response in the unintended direction; inactive = score below 0.9."}
{"smiles": "C1CN(SSN2CCOCC2)CCO1", "values": [{"measurement": "outcome", "setting": "[1]", "result": "inactive"}, {"measurement": "AC50", "setting": "[2]", "result": "82.4 µM (active)"}]}
{"smiles": "CCCCCCOC(=O)C(C)CC", "note": "(stereo not drawn)", "values": [{"measurement": "AC50", "setting": "[2]", "result": "66.7 µM (active)"}]}
{"smiles": "CC(C)(C)c1ccc(-c2ccc(C(C)(C)C)cc2)cc1", "values": [{"measurement": "outcome", "setting": "[1]", "result": "inactive"}, {"measurement": "outcome", "setting": "[3]", "result": "inactive"}, {"measurement": "outcome", "setting": "[2]", "result": "inactive"}, {"measurement": "outcome", "setting": "[4]", "result": "inactive"}]}
{"smiles": "O=C(OCC1CCC2OC2C1)C1CCC2OC2C1", "note": "(stereo not drawn)", "values": [{"measurement": "AC50", "setting": "[1]", "result": "9.05 µM (active)"}, {"measurement": "outcome", "setting": "[2]", "result": "inactive"}]}
{"smiles": "CC=CCO", "values": [{"measurement": "outcome", "setting": "[2]", "result": "inactive"}]}
{"smiles": "C=CC(=O)NC(C)(C)CS(=O)(=O)O", "values": [{"measurement": "outcome", "setting": "[1]", "result": "inactive"}, {"measurement": "AC50", "setting": "[2]", "result": "11.2 µM (active)"}]}
{"smiles": "CC(C)=CCC[C@H](C)CCO", "values": [{"measurement": "outcome", "setting": "[1]", "result": "inactive"}, {"measurement": "outcome", "setting": "[3]", "result": "inactive"}, {"measurement": "outcome", "setting": "[2]", "result": "inactive"}, {"measurement": "outcome", "setting": "[4]", "result": "inactive"}]}
{"smiles": "CC(C)(C)c1ccc(N)cc1", "values": [{"measurement": "outcome", "setting": "[3]", "result": "inactive"}, {"measurement": "outcome", "setting": "[2]", "result": "inactive"}]}
{"smiles": "Cn1c([N+](=O)[O-])cnc1COC(N)=O", "values": [{"measurement": "outcome", "setting": "[3]", "result": "inactive"}, {"measurement": "outcome", "setting": "[2]", "result": "inactive"}]}
{"smiles": "Cc1ccc(N/N=c2\\c(=O)cc/c(=N/Nc3ccc(S(=O)(=O)O)cc3)c2=O)c(C)c1", "values": [{"measurement": "AC50", "setting": "[3]", "result": "8.3 µM (active)"}, {"measurement": "outcome", "setting": "[2]", "result": "inactive"}]}
{"smiles": "O=c1cc(-c2ccccc2)oc2ccccc12", "values": [{"measurement": "outcome", "setting": "[1]", "result": "inactive"}, {"measurement": "outcome", "setting": "[3]", "result": "inactive"}, {"measurement": "AC50", "setting": "[4]", "result": "0.0284 µM (active)"}]}
{"smiles": "Cc1ccc(C(C)(C)C)cc1", "values": [{"measurement": "outcome", "setting": "[1]", "result": "inactive"}, {"measurement": "outcome", "setting": "[2]", "result": "inactive"}]}
{"smiles": "NC(=O)c1ccccc1O", "values": [{"measurement": "outcome", "setting": "[1]", "result": "inactive"}, {"measurement": "outcome", "setting": "[2]", "result": "inactive"}]}
{"smiles": "Nc1ncn([C@@H]2O[C@H](CO)[C@@H](O)[C@H]2O)c(=O)n1", "values": [{"measurement": "AC50", "setting": "[2]", "result": "3.22 µM (active)"}]}
{"smiles": "CC(C)c1ccc(C=O)cc1", "values": [{"measurement": "outcome", "setting": "[2]", "result": "inactive"}]}
{"smiles": "CCCCOCCOC(=O)COc1nc(Cl)c(Cl)cc1Cl", "values": [{"measurement": "outcome", "setting": "[1]", "result": "inactive"}, {"measurement": "outcome", "setting": "[2]", "result": "inactive"}]}
{"smiles": "O=C1C(N(CO)C(=O)NCO)N(CO)C(=O)N1CO", "note": "(stereo not drawn)", "values": [{"measurement": "outcome", "setting": "[1]", "result": "inactive"}, {"measurement": "outcome", "setting": "[2]", "result": "inactive"}]}
{"smiles": "O=S(=O)(O)c1ccc2cc(O)c(S(=O)(=O)O)cc2c1", "values": [{"measurement": "AC50", "setting": "[2]", "result": "50 µM (active)"}]}
{"smiles": "CCCCCc1ccc(Cl)cc1", "values": [{"measurement": "outcome", "setting": "[3]", "result": "inactive"}, {"measurement": "outcome", "setting": "[2]", "result": "inactive"}]}
{"smiles": "CN(C)c1ccc(N=Nc2ccccc2C(=O)O)cc1", "values": [{"measurement": "AC50", "setting": "[1]", "result": "6.64 µM (active)"}, {"measurement": "AC50", "setting": "[2]", "result": "11.8 µM (active)"}, {"measurement": "AC50", "setting": "[5]", "result": "68.1 µM (active)"}]}
{"smiles": "CC(CC=O)CCCC(C)(C)O", "note": "(stereo not drawn)", "values": [{"measurement": "outcome", "setting": "[6]", "result": "inactive"}]}
{"smiles": "Nc1ccc(N)c(Cl)c1", "values": [{"measurement": "AC50", "setting": "[5]", "result": "18.7 µM (active)"}]}
